Screens from PubChem BioAssay.
KDM5B inhibitor: Primary screen for KDM5B Histone Demethylases FDH-coupled qHTS. Lysine-specific demethylase 5B (Homo sapiens), Q9UGL1. KDM5B demethylase, FDH-coupled NADH fluorescence (FDH is formaldehyde dehydrogenase). Potency, µM (titrated, usually from 57.7 µM), hits mostly inhibitors. 220,000 tested, 2.6% active; also: potency is read from the fitted curve at half-maximal effect; 0% is about no effect; nearly all actives have a fitted effect of over 70% in size
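Measured: NADH fluorescence change, 30 min, RT. System: KDM5BΔAP 200 nM final, H3K4me3 peptide, α-KG, Fe(II), ascorbate, NAD⁺ plus FDH, pH 7.5 HEPES. Compounds: titrated, 10 min pre-incubation with enzyme.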
IP6K1 inh: Primary qHTS assay for small molecule inhibitors of Inositol hexaphosphate kinase 1 (IP6K1); Inositol hexakisphosphate kinase 1 (Homo sapiens), Q92551; IP6K1 kinase, ADP-Glo luminescence, 2 h; stronger effect = lower value; activity change, % (series mostly up to about 58 µM); 140,000 tested, 0.81% active; AID 1645851, 2021; in the data active = activity change below about -25%; also: % is scaled to controls: 0 for no effect and ±100 for the full control effect
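ADP-Glo luminescence measures ADP made by human IP6K1 during a 2 h RT reaction with ATP/IP6 (mix at 1.3 mM/130 uM); top library doses 57.5 and 19.1 uM final.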
SNCA expr inh: Primary qHTS assay for inhibitors of alpha-synuclein gene (SNCA) expression; HEK-293 SNCA-luciferase knock-in, luminescence, 24 h; AID 1671194, 2021; Potency, µM (top dose mostly 57.2 µM), inactives show top-dose activity change, negative = inhibition, usual class: inhibitors; 140,000 tested, 0.17% active;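 also: potency is read from the fitted curve at half-maximal effect; plate controls were DMSO cells for no effect and cell-free wells for full effect; nearly all actives have a fitted effect of over 45% in size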
SNCA viab count: GF-AFC viability counterscreen for inhibitors of alpha-synuclein gene (SNCA) expression; HEK-293-SNCA-luc viability, GF-AFC fluorescence, 24 h; Potency, µM (doses to about 57.1 µM), for the others: at the highest dose activity change, negative = cytotoxicity, most hits filed as cytotoxic; AID 1671193, 2021; 150,000 tested, 0.12% active;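 also: potency is read from the fitted curve at half-maximal effect; 0% = DMSO-treated cells and -100% = medium-only wells without cells; nearly all actives have a fitted effect of over 30% in size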
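HEK-293-SNCA-luc cells (1500/well) plated 24 h, then exposed 24 h to a dilution series; GF-AFC added 30 min at 37C, fluorescence 405/540 nm; normalised to medium-only and DMSO wells, Hill fit.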
Starred values were filed as active, the others as inactive; i = inactive; ? = inconclusive; / = not tested or not shown; ! = not confirmed by another sample; [ ] = remark or other dose. Hits are enriched below; roughly 2.8% of the tested compounds scored in any of these assays. Unless noted, calls follow the shape of the dose curve; as a rule, active = well fitted curve in the direction sought with a large enough effect; inconclusive = small, poorly fitted or top-dose-only effect, or another doubt; inactive = no such curve, though single readings can be large; an effect the other way counts as inactive or inconclusive.

SMILES	KDM5B inhibitor	IP6K1 inh	SNCA expr inh	SNCA viab count
Cc1cc(=O)oc2cc(OC(=O)CCCOc3ccccc3)ccc12	i	/	/	/
COc1ccccc1CC(=O)N[C@@H]1CN(c2ncccn2)C[C@H]1CN(C)C	22.4µM*	12.0	6.9%	2.2%
CN(C)C(=O)N1CCC2(CC1)CN(C(=O)c1cccc3[nH]ccc13)Cc1ccccc1O2	50.1µM*	3.0	-16.1%	-4.8%
c1csc(-c2ccnc(N[C@H]3CO[C@H]4[C@@H]3OC[C@@H]4NCC3CCCCC3)n2)c1	39.8µM*	6.2	?	?
CN1CC(=O)N(c2ccccc2F)Cc2c(NCCc3ccc(Cl)cc3)ncnc21	25.1µM*	-4.3	?	-12.8%
CCCCNC(N)=S	i	/	/	/
CCc1ccc(NC(=O)C2CCN(c3cc(C(F)(F)F)ncn3)CC2)cc1	?	-13.9	-10.0%	-0.4%
O=C(CCc1ccccc1)N1C[C@@H](CO)[C@@H]2Oc3ccc(Cl)cc3[C@@H]21	/	6.8	/	/
Cc1cn2nc(C(=O)N3CCC(C)CC3)cc2c(N(C)Cc2ccccc2)n1	28.2µM*	-1.7	13.7%	-10.9%
CN(C)CCOCC1(C)COc2ccc(C(=O)Nc3cccc(N(C)C)c3)cc2N1 (stereo not drawn)	?	-5.2	15.9%[87.6 µM]	13.0%[87.6 µM]
COc1cccc(C(=O)NCc2nnc3ccc(-c4ccc(C)cc4)nn23)c1OC	14.1µM*	-20.0	-14.6%	-17.8%
O=C(Nc1ccc2c(c1)OCCO2)C1(CCO)CCN(c2ncccn2)C1 (stereo not drawn)	?	6.7	-7.2%	10.1%
CC(C)(C)OC(=O)N1CC(Nc2ccc(O)cc2)C1	8.91µM*!	-17.8	?	?
CC(=O)Nc1ccc(CN2CCC[C@H]2c2nc(-c3ccnc(N4CCC(C(N)=O)CC4)c3)no2)cc1	31.6µM*	12.9	14.9%	4.4%
COC(=O)C(NC(=O)N1CCc2nc3cc(-c4ccccc4)[nH]n3c(=O)c2C1)C(C)C (stereo not drawn)	25.1µM*	13.2	?	4.4%
CCN1CCN(C(=O)c2ccc(-c3nnc4ccc(NC(=O)C5CCC5)cn34)cc2)CC1	20µM*	-7.2	12.9%	7.9%
Cn1cnc2cc(-c3cccc(C(F)(F)F)c3)cc(C(=O)NCc3cccnc3)c21	?	-6.9	13.2%[87.6 µM]	-23.9%[87.6 µM]
COCc1nc(NCc2cn3cc(C)sc3n2)cc(C2CC(N)C2)n1 (stereo not drawn)	?	-10.5	6.3%	3.5%
COc1cccc(NC(=O)c2ccc3c(c2)NC(C)(COc2cccnc2)CO3)c1 (stereo not drawn)	?	-8.7	-24.9%[87.6 µM]	?
CCNc1cc(N2CCC(CCC(=O)N3CCOCC3)CC2)ncn1	i	13.1	?	-12.3%
O=C(Cn1ccn2nc(-c3ccccc3)c(CO)c2c1=O)NCCc1ccc(Cl)cc1	28.2µM*	-0.5	38.4%	-4.4%
COCc1ncc(C)n1CCNC(=O)c1ccc(C)[nH]c1=O	22.4µM*	-15.8	15.8%	-2.0%
O=C(NCC1Cn2cccc2CN1Cc1ccccc1)c1n[nH]c2ccccc12 (stereo not drawn)	14.1µM*	-15.2	102.6%	-2.0%
CCN1CC(c2ccccc2)CC2(CCN(C(=O)CCn3cccn3)CC2)C1 (stereo not drawn)	i	3.0	19.1%	-2.6%
O=C(NCCc1nc(Cc2ccccc2)no1)c1ccc2nccn2c1	17.8µM*	-13.7	-2.9%	3.0%
SMILES	KDM5B inhibitor	IP6K1 inh	SNCA expr inh	SNCA viab count
O=C(C1CC1)N1CCC2(CC1)CC(c1cccc(C(F)(F)F)c1)=NO2	/	11.7	/	/
CNC(=O)c1cc(C2CC2)nc2c1c(C1CCCN(C(=O)C3CCCCC3)C1)nn2C (stereo not drawn)	/	-3.4	/	/
CCOc1ccc(NC(=O)c2ccc3ccccc3n2)cc1OCC	i	/	/	/
Cc1noc(-c2ccn3c(CNC(=O)c4ccccc4Cl)nnc3c2)n1	28.2µM*	-3.2	-2.7%	-10.5%
O=C(CCc1c[nH]c2ccccc12)Nc1ccccc1F	i	/	/	/
O=C(Cc1ccccc1)N1CCC(Oc2cnc3c(ccn3-c3cncnc3)c2)CC1	i	-0.9	?	?
CCCC(=O)Nc1nn2c(CC(C)C)nnc2s1	i	/	/	/
Cc1noc(-c2ccn3c(CNC(=O)Cc4cccc(F)c4)nnc3c2)n1	28.2µM*	39.4	27.0%	13.6%
